Compound activity: PubChem, several laboratories
Rows were chosen to be rich in hits. Some 2.4% of all compounds tested hit in one or more screens of this group.
NRP1-CendR mod – NRP-1/CendR interaction modulation; O14786; FAM-RPARPAR peptide binding to NRP-1, fluorescence polarization; inhibition, % at 25 µM; 360,000 compounds, 0.85% hits;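 active = inhibition or corrected inhibition above about 18%, plus a signal ratio from 0.5 to 1.5, limit read from the data, passing the limit was not always enough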
Target sequence (O14786 whole entry, looked up): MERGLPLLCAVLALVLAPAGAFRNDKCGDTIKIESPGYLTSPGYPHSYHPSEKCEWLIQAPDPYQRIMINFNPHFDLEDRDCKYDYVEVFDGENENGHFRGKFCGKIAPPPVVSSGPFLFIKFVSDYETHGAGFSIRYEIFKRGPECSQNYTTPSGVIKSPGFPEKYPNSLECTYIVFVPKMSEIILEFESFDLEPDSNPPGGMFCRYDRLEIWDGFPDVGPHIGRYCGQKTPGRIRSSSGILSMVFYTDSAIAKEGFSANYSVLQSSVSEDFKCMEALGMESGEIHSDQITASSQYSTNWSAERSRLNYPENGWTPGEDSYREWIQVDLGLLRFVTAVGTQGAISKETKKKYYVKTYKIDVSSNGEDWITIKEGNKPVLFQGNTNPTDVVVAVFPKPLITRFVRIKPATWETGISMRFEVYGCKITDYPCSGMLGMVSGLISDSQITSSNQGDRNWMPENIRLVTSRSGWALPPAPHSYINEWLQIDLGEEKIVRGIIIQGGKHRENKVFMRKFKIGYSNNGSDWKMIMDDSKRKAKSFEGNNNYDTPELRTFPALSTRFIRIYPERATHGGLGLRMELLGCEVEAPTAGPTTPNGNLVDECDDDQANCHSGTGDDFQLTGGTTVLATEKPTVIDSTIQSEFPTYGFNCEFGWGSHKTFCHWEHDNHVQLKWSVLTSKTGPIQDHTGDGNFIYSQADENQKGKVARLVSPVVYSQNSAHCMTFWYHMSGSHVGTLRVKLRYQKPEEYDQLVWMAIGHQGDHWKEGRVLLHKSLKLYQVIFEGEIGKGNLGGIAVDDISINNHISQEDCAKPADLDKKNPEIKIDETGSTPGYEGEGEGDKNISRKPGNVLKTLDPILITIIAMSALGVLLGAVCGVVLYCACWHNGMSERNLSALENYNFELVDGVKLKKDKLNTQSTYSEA
A3A deaminase – blocks human APOBEC3A ssDNA deamination. recombinant A3A, FAM/TAMRA ssDNA deamination fluorescence. 330,000 compounds, 0.41% hits. inhibition, % at 20 µM;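 active = at least 40% inhibition at 20 µM here, with at most 30% in a related deaminase screen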
ADAM10 inh – inhibitors of human ADAM10; O14672; recombinant ADAM10, EDANS/DABCYL FRET peptide cleavage, 3 h; inhibition, % at 7 µM; 370,000 compounds, 0.62% hits;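 active = inhibition above a per-campaign cutoff equal to the mean of compounds falling between control-based bounds plus 3 SD, cut at about 20% in these data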
ADAM17 inh – inhibitors of human ADAM17; P78536; inhibition, % at 6.95 µM; 370,000 compounds, 0.83% hits; recombinant ADAM17, EDANS/DABCYL FRET peptide cleavage;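 active = inhibition above the mean of compounds lying between control limits plus 3 SD, set per campaign, cut at about 8.5% in these data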
APOBEC3G inh – inhibitors of human APOBEC3G DNA deaminase | 330,000 compounds, 0.28% hits | Q9HC16 | inhibition, % at 20 µM | recombinant A3G, ssDNA deamination FAM/TAMRA fluorescence;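 active = inhibition of at least 40% at 20 µM, with no more than 30% in the related APOBEC3A deaminase screen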
ADAM10 counter – counter-screen for ADAM17 exosite inhibitors: inhibitors of human ADAM10; shares compounds with ADAM17 inh; recombinant ADAM10, EDANS/DABCYL FRET peptide cleavage, 3 h; inhibition, % at 6.95 µM; 2,900 compounds, 47% hits;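 active = mean inhibition over the triplicate runs exceeds the activity threshold set in the earlier primary screen, cut at about 20% in these data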
ADAM17 confirm – human ADAM17 inhibition, confirmation | shares compounds with ADAM17 inh | recombinant ADAM17, EDANS/DABCYL QFRET peptide cleavage | inhibition, % at 6.95 µM | 2,900 compounds, 65% hits | AID 743257;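 active = mean inhibition across replicates above the hit cutoff set in the primary screen, cut at about 8.5% in these data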
Numbers stand for hits; – = inactive; · = no result given.

SMILES	NRP1-CendR mod	A3A deaminase	ADAM10 inh	ADAM17 inh	APOBEC3G inh	ADAM10 counter	ADAM17 confirm
COc1ccc(-c2nn(-c3ccccc3)cc2/C=N/NC(=O)c2cccc(S(=O)(=O)Nc3ccccc3Cl)c2)cc1	–	–	–	9.2	–	–	–
O=C(OC12CCCN(C1)/C(=C/c1cccnc1)C2)c1cccc(F)c1 (centres undefined)	·	·	–	–	·	·	·
Cc1ccc(NC(=O)C2=CC(c3cccs3)=NS(=O)(=O)N2C)cc1	–	–	–	–	–	·	·
c1ccc(OCCn2c(-c3ccco3)nc3ccccc32)cc1	–	–	–	–	–	·	·
CCCCCC(=O)N1C[C@@H](O)[C@H](n2cc(-c3ccc(F)cc3)nn2)C[C@@H]1c1ccc(C)cc1	–	·	–	–	·	·	·
CCOc1cc(S(=O)(=O)n2cc(-c3ccc(F)cc3)c(N)n2)cc(OCC)c1OCC	–	–	–	11	–	31	18
COc1c(C(O)CC(C)C)ccc2c1C(=O)OCc1cc(C)cc(O)c1O2 (centres undefined)	–	–	–	–	–	·	·
COC(=O)c1cc2oc(C)cc2n1CC(=O)Nc1cc(C)cc(C)c1	–	–	–	9.6	–	–	–
O=C(CN1CCN(c2ccc(O)cc2)CC1)Nc1cc(S(=O)(=O)N2CCCCC2)ccc1Cl	–	–	–	10	–	–	11
CC(=O)c1cccc(-c2ccnc3c2CC(C(=O)Nc2cccc(C(F)(F)F)c2)O3)c1 (centres undefined)	–	·	–	8.9	·	–	–
NCCCC[C@H]1CN=C(N)N1CCc1cccc2ccccc12	–	–	–	–	–	·	·
COc1ccc([C@H]2C[C@H](O)[C@@H](n3cc(COC(=O)c4ccccc4)nn3)CN2Cc2cccs2)cc1	–	·	–	9.3	·	–	–
COc1ccc(CCNC(=O)CSc2nc(N)c(C#N)c(-c3cccs3)c2C#N)cc1OC	–	–	–	8.9	–	–	–
O=C(c1ccco1)N1CCN(c2nc(C3CC3)nc3c2nnn3Cc2ccccc2Cl)CC1	–	–	–	11	–	–	–
CCOC(=O)[C@@]12CCC3=C1N(CCC3)C(=O)[C@H](CC(=O)N1CCCCC1)C2	·	·	–	–	·	·	·
CC1=C(C(=O)Nc2ccccc2)C(c2cccc([N+](=O)[O-])c2)Nc2nc3ccccc3n21 (centres undefined)	–	–	–	8.8	–	–	–
C=CCNC(=O)Nc1ccc2c(c1)[C@@]1(CC(=O)N(CC(C)C)C1c1ccccc1)C(=O)N2C (some centres undefined)	·	·	–	–	·	·	·
CCCNC(=O)C1(CC2CC(c3ccccc3)=NO2)CCN(C(=O)C2(C)CC2)CC1 (centres undefined)	–	–	–	–	–	·	·
CCOC(=O)[C@@H]1[C@H]2COc3ccc(Br)cc3[C@H]2N2C(=O)N(c3ccc(C)cc3)C(=O)[C@]12C	–	–	–	8.8	–	33	22
Cc1ccc(CN2CCCCC(NC(=O)c3cccc(F)c3)C2=O)cc1 (centres undefined)	·	·	–	–	·	·	·
COC(=O)[C@H](CC(C)C)N(CCCc1cn(Cc2ccccc2)nn1)S(=O)(=O)c1ccccc1Br	·	·	–	13	·	36	15
Cc1c([N+](=O)[O-])cnc(Sc2ccccc2)c1[N+](=O)[O-]	–	–	–	10	–	–	–
Cc1ccc(C(=O)NNC(=O)CSc2nnc(C3CC3)n2C)cc1	–	–	–	–	–	·	·
COC(=O)[C@]12C[C@H](CC(=O)N3CCN(C(=O)c4ccco4)CC3)C(=O)N(CCC3=CCCCC3)C1=C[C@H](C(C)(C)C)O[C@@H]2C	·	·	–	–	·	·	·
Cc1cc(C)cc(C(=O)N2CC(=O)Nc3ccccc32)c1	–	–	–	–	–	·	·
CC1(C)CC(=O)c2sc(NS(=O)(=O)c3ccc([N+](=O)[O-])cc3)nc2C1	–	–	–	16	–	22	–
O=C(Nc1ccc2c(c1)OCO2)C1Cc2c(-c3ccccc3Oc3ccccc3)ccnc2O1 (centres undefined)	–	·	–	8.9	·	20	9.7
O=C(NC1CCCCN(Cc2cccc(C(F)(F)F)c2)C1=O)c1ccc(-c2ccccc2)cc1 (centres undefined)	·	·	–	–	·	·	·
CCC(C)NS(=O)(=O)c1ccc(S(=O)(=O)N(CC(=O)Nc2ccccc2)Cc2ccco2)cc1 (centres undefined)	–	–	–	8.9	–	20	11
